{"source": "PubChem BioAssay (Tox21)", "note": "“And” between values parts separate entries of the source, which are not always exact repeats. Identical values can stand only once. Results filed as inconclusive are left out. A call without a number means that no potency is given here. The source made the active and inactive calls. Calls come from the whole dose curve; as a rule, active = well fitted cell-killing curve with a large enough effect in the repeat runs; inconclusive = weak or mixed curves, or effect the other way; inactive = flat fitted curve, though single readings scatter. Potency is the fitted concentration of half-maximal effect.", "data": [{"experiment": "cAMP Responsive Elements (CRE) small molecule antagonists, cell-based qHTS assay: qHTS cell viability counter screen (AID 2060913); note: nearly all actives have a fitted effect of over 40% in size", "settings": "CRE-bla HEK293T viability, CellTiter-Glo luminescence, 5 h; series mostly up to 92.4 µM", "in_short": "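Viability of NKH477-stimulated (0.25 uM final) CRE-bla HEK293T cells is measured by CellTiter-Glo luminescence following 3 hrs compound exposure at 37 C.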", "values": [{"compound": "CCNc1nc(NCC)nc(SC)n1", "Potency": "inactive"}, {"compound": "O=[N+]([O-])c1ccc(Cl)c([N+](=O)[O-])c1", "Potency": "27.7 µM (active) and 57 µM (active)"}, {"compound": "C=CCN1CC[C@]23c4c5ccc(O)c4O[C@H]2C(=O)CC[C@@]3(O)[C@H]1C5", "Potency": "inactive"}, {"compound": "C=C(Cl)CSC(=S)N(CC)CC", "Potency": "inactive"}, {"compound": "CC(=O)[O-].CC(=O)[O-].[Co+2]", "Potency": "inactive"}, {"compound": "BrCCCBr", "Potency": "inactive"}, {"compound": "Nc1nc(N)nc(NC2CC2)n1", "Potency": "inactive"}, {"compound": "Nc1n[nH]c(N)n1", "Potency": "inactive"}, {"compound": "CN=CNc1ccc(C)cc1C", "Potency": "inactive"}, {"compound": "NC(=O)C(Cl)Cl", "Potency": "inactive"}, {"compound": "OC(Cn1cncn1)(c1ccc(F)cc1)c1ccccc1F", "note": "(centres undefined)", "Potency": "inactive"}, {"compound": "CC1CC(CC2CCC(N)C(C)C2)CCC1N", "note": "(centres undefined)", "Potency": "inactive"}, {"compound": "Brc1ccc(Oc2ccc(Br)cc2Br)c(Br)c1", "Potency": "inactive"}, {"compound": "OC(Cc1ccccc1Cl)(Cn1cncn1)C1(Cl)CC1", "note": "(centres undefined)", "Potency": "inactive"}, {"compound": "CC1=C(C(=O)O)N2C(=O)[C@@H](N)[C@H]2SC1", "viability change, negative = cytotoxic": "6.72% [at 18.9 µM] (inactive)"}, {"compound": "Fc1cc(Br)ccc1CBr", "Potency": "inactive"}, {"compound": "O=C(Cl)OCc1ccccc1", "Potency": "inactive"}, {"compound": "C=CCCC#N", "Potency": "inactive"}, {"compound": "C[C@H]1CC[C@@H]2[C@@H](C)[C@H]3[C@H](C[C@H]4[C@@H]5CC=C6CC(O[C@@H]7O[C@H](CO)[C@H](O)[C@H](O[C@@H]8O[C@H](CO)[C@@H](O)[C@H](O)[C@H]8O)[C@H]7O[C@H]7O[C@@H](C)[C@H](O)[C@@H](O)[C@H]7O)CC[C@]6(C)[C@H]5CC[C@]34C)N2C1", "note": "(some centres undefined)", "Potency": "inactive"}, {"compound": "CC(C)CC(C)N", "note": "(centres undefined)", "Potency": "inactive"}, {"compound": "CC(=O)O[C@H]1CC[C@@]2(C)C(=CC[C@@H]3[C@@H]2CC[C@]2(C)C(=O)CC[C@@H]32)C1", "Potency": "inactive"}, {"compound": "CCOC(=O)OC1=C(c2cc(C)ccc2C)C(=O)NC12CCC(OC)CC2", "note": "(centres undefined)", "Potency": "inactive"}, {"compound": "O=C(O)c1cc(Cl)ccc1Cl", "Potency": "inactive"}, {"compound": "COc1cc(CC#N)cc(OC)c1OC", "Potency": "inactive"}, {"compound": "CCN(CC)C(=O)[C@@H]1C=C2c3cccc4[nH]cc(c34)C[C@H]2N(C)C1", "Potency": "inactive"}, {"compound": "O=C(Cc1ccccc1)c1ccccc1", "Potency": "inactive"}, {"compound": "CCCCCCCCCCCC(=O)O", "Potency": "inactive"}, {"compound": "CC(C)[N+](=O)[O-]", "Potency": "inactive"}, {"compound": "CC1(C)C(C(=O)OC(C#N)c2cccc(Oc3ccccc3)c2)C1(C)C", "note": "(centres undefined)", "Potency": "inactive"}, {"compound": "Clc1ccc(CCC(Cn2ccnc2)Sc2c(Cl)cccc2Cl)cc1", "note": "(centres undefined)", "Potency": "inactive"}, {"compound": "O=C(O)C(Cl)Br", "note": "(centres undefined)", "Potency": "inactive"}, {"compound": "CCCCOC(=O)c1ccccc1C(=O)OCc1ccccc1", "Potency": "inactive"}, {"compound": "CC(C)C(Nc1ccc(C(F)(F)F)cc1Cl)C(=O)OC(C#N)c1cccc(Oc2ccccc2)c1", "note": "(centres undefined)", "Potency": "inactive"}, {"compound": "COC(=O)COc1ccc(Cl)cc1Cl", "Potency": "inactive"}, {"compound": "CC(C)(C)OOC(C)(C)CCC(C)(C)OOC(C)(C)C", "Potency": "inactive"}, {"compound": "CCOC(=O)C1(c2ccccc2)CCN(CCC(C#N)(c2ccccc2)c2ccccc2)CC1", "Potency": "inactive"}, {"compound": "C[C@]12CC[C@@H](O)C[C@@H]1CC[C@@H]1[C@@H]2CC[C@]2(C)C(=O)CC[C@@H]12", "Potency": "inactive"}, {"compound": "O=c1oc2ccccc2c(O)c1C(CC(O)c1ccc(-c2ccc(Br)cc2)cc1)c1ccccc1", "note": "(centres undefined)", "Potency": "inactive"}, {"compound": "CNC(=O)Oc1ccccc1C1OCCO1", "Potency": "inactive"}]}]}
